Compound activity: PubChem, National Center for Advancing Translational Sciences (NCATS)
ELG1 genotoxic = qHTS screen for small molecules that induce genotoxicity in human embryonic kidney (HEK293T) cells expressing luciferase-tagged ELG1. 330,000 compounds, 1.3% hits. Potency, µM (doses to about 46 µM), inactives show at the highest dose activity change, positive = activation, usual class: activators. HEK293T ELG1-luciferase reporter, luminescence, 16 h; note: % of control where 0% means no effect; nearly all actives have a fitted effect of over 60% in size
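Screening used a luciferase reporter fused to human ELG1 in HEK293T cells. Luminescence was read on a CCD plate imager after 16 hr exposure and 30 min ONE-Glo incubation.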
Luc counter = Counterscreen for Luciferase (Kinase-Glo TM) Inhibition; Luciferin 4-monooxygenase (Photuris pensylvanica), Q27757; Kinase-Glo luciferase, ATP luminescence, 8 min; Potency, µM (doses to about 38.3 µM), for the others: top-dose activity change, negative = inhibition, usual class: inhibitors; 200,000 compounds, 0.28% hits; note: % is set by controls: 0 for no effect and ±100 for the full control effect; nearly all actives have a fitted effect of over 60% in size
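Substrate mix (final 50 mM imidazole pH 7.2, 50 mM KCl, 7 mM MgCl2, 10 uM ATP, 0.01% Tween 20, 0.05% BSA) plus pin-tool compound, then Kinase-Glo detection mix; 8 min ambient, luminescence read.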
NPC1 promoter act = qHTS Assay for NPC1 Promoter Activators; Huh7 NPC1 promoter luciferase reporter, 24 h; Potency, µM (titrated, usually from 9.22 µM), for the others: top-dose activation, usual class: activators; 320,000 compounds, 2.4% hits; note: % of control where 0% means no effect; nearly all actives have a fitted effect of over 60% in size
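Stably transfected Huh7 (NPC1 promoter→luciferase), 1500 cells/well in Opti-MEM + 10% FBS, 2 h settle, then compound 24 h at 37 °C. Luminescence after 10 min with Amplite reagent.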
Rab9 prom act = qHTS Assay for Rab9 Promoter Activators | Huh7 Rab9 promoter-luciferase reporter, luminescence, 24 h | Potency, µM (highest dose often 9.22 µM), without a hit: top-dose activation, negative = inhibition, hits mostly activators | 320,000 compounds, 2.8% hits | AID 485297, 2010; note: % of control where 0% means no effect; nearly all actives have a fitted effect of over 60% in size
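Huh7 cells stably carrying a Rab9 promoter-luciferase reporter, 1500 cells per well in OP-MEM I with 10% FBS, treated with compound 24 hours at 37C. Luciferase activity read by luminescence after 10 minutes with Amplite reagent.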
FLuc modulator = qHTS profiling assay for firefly luciferase inhibitor/activator using purifed enzyme and Km concentrations of substrates (counterscreen for miR-21 project) | Luciferin 4-monooxygenase (Photinus pyralis), P08659 | purified FLuc, Km substrates, luminescence inhibition | Potency, µM (series often up to 57.5 µM), inactives show at the top dose activity change, negative = inhibition, usual class: inhibitors | 360,000 compounds, 6.9% hits;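 note: plate controls were vehicle for no effect and reference inhibitor for full effect; nearly all actives have a fitted effect of over 55% in size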
Target sequence (P08659 whole entry, looked up): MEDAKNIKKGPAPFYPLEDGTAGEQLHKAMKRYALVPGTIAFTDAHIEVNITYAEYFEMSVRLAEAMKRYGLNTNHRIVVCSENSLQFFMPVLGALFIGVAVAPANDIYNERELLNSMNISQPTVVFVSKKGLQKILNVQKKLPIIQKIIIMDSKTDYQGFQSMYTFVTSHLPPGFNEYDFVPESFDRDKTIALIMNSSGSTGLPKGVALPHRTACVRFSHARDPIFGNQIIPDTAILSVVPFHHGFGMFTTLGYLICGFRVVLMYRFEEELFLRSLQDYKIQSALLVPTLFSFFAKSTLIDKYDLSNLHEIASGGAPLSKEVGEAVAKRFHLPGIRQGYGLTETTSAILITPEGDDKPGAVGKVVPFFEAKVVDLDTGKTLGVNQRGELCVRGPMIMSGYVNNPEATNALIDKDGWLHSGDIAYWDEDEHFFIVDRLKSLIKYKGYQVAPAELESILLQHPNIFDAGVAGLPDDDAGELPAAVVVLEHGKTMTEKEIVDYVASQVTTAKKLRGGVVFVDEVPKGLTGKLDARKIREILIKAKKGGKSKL
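Purified P. pyralis luciferase (10nM final) with 10uM D-luciferin and 10uM ATP (Km levels) in 50mM Tris acetate pH 7.5, 10mM Mg acetate, 0.01% Tween-20, 0.05% BSA; qHTS 6-point titration, ~60 µM downward; luminescence read.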
SMN2 splice enh = qHTS Assay for Enhancers of SMN2 Splice Variant Expression | HEK293 SMN2-luciferase splicing reporter, luminescence, 30-36 h | Potency, µM (highest dose often 46.1 µM), for inactives: at the highest dose activity change, positive = activation, actives largely listed as activators | 210,000 compounds, 2.8% hits; note: % of control where 0% means no effect; nearly all actives have a fitted effect of over 55% in size
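HEK293 cells carry an SMN2 minigene-luciferase reporter in which exon 7 inclusion puts luciferase in frame. Cells were seeded at 2000 cells/well, attached for 10-12 hours, then exposed to compounds for 30-36 hours at 37C before ONE-Glo luminescence.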
* marks the source's active call; other numbers are inactive results; ? = inconclusive; nt = no result given; [ ] = another dose, or the depositor's remark. Sampled rows, rich in hits. Any-hit rate of the full collection: about 7.3%. Calls come from the whole dose curve; as a rule, active = well fitted curve in the direction sought with a large enough effect; inconclusive = small, poorly fitted or top-dose-only effect, or another doubt; inactive = no such curve, though single readings can be large; an effect the other way counts as inactive or inconclusive. Potency is the fitted concentration of half-maximal effect.

SMILES | ELG1 genotoxic | Luc counter | NPC1 promoter act | Rab9 prom act | FLuc modulator | SMN2 splice enh
Cc1ccc2nc(-c3ccc(NC(=O)CN4C(=O)c5ccccc5C4=O)cc3)sc2c1 | 9.2µM* | -2% | ? | 4µM* | 2.7µM* | 2.8µM*
CC(=O)N1CCc2cc(N=NC3=C(O)CC(C)(C)CC3=O)ccc21 | ? | -4% | 4µM* | 1.6µM* | 13µM* | ?
COc1cc2sc(NC(=O)c3ccco3)nc2cc1Cl | 2.3µM* | nt | 0.71µM* | 0.56µM* | ? | nt
COc1ccc(-c2nc3ccccc3s2)cc1NC(=O)COc1cccc(C)c1 | nt | nt | nt | nt | ? | 2.8µM*
CC(C)Oc1ccc(C(=O)Nc2ccc(C(F)(F)F)n(C)c2=O)cc1 | 3% | 3% | 2% | 10% | 19µM* | -2%
COc1ccc(C(=O)N2CC(=O)Nc3ccc(F)cc3C2c2ccc(F)cc2)c(OC)c1 (stereo unspecified) | nt | nt | nt | nt | 1% | 6%
CC1=C/C(=N/O)C([C@H]2C=C(C)CC(C)(C)[C@@H]2O)C(C)(C)C1 (stereo partly specified) | nt | -4%[7.66 µM] | nt | nt | nt | -15%[9.22 µM]
CCCOc1ccc(CNC(=O)Cn2cc3c(n2)-c2c(oc(C(=O)N4CCOCC4)c2C)CC3)cc1 | nt | nt | nt | nt | 1% | nt
O=C(OCC(=O)c1cccc2ccccc12)c1ccc(CO)cc1 | 17% | nt | ? | 22% | 12µM* | nt
COc1cc(NC(=S)NC(=O)c2ccco2)ccc1NC(=O)C(C)C | 9% | -3% | 8% | 21% | ? | 18%
CCOc1ccc(CNC(=O)C2CCN(S(=O)(=O)N3CCCCC3)CC2)cc1 | nt | nt | nt | nt | 0% | nt
N#Cc1c(N2CCCC2)nc(N)c2c(N)nc(N3CCCC3)cc12 | 13% | 1% | 23% | ? | ? | 11µM*
Cc1ccc(C)c(Nc2nc(N)c3ccccc3n2)c1 | ? | -11% | 2.5µM* | 2.5µM* | 4.8µM* | 14µM*
Cc1ccc(NC(=O)NCCCN2CCCC2=O)cc1 | ? | -2% | 11% | 12% | ? | 12%
N#Cc1cnc2cc(-c3ccccc3)nn2c1N | 13% | nt | ? | ? | ? | nt
C=CCc1cccc2cc(-c3nc4ccc(C(=O)O)cc4[nH]3)c(=O)oc12 | nt | nt | nt | nt | 0.43µM* | nt
Cc1ccc2c(c1)c1c(c(=O)n(-c3cccc(Cl)c3)c(=O)n1CC(=O)NCCC1=CCCCC1)n2C | nt | nt | nt | nt | 1% | 0%
N#Cc1ccccc1OCc1nnc(-c2ccccc2Br)o1 | ? | nt | 2µM* | 1.4µM* | 5.4µM* | nt
COc1cccc2cc(C(C)=O)c(=O)oc12 | 2% | 0% | -1% | -1% | 3%[2.3 µM] | 11%
CC(=O)c1cccc(NC(=S)NC(=O)c2ccccc2Cl)c1 | 4% | -2% | 16% | 11% | ? | 17%
O=C(Nc1nc(-c2ccc3c(c2)OCO3)cs1)C1COc2ccccc2O1 (stereo unspecified) | 0% | 0% | 0% | 0% | ? | 6%
Cc1ccc(N(CC(=O)NCCc2ccccc2)S(=O)(=O)N(C)C)cc1 | nt | nt | nt | nt | 2% | 0%
CCC(C)N1C(=O)S/C(=C/c2ccc(N3CCOCC3)cc2C)C1=O (stereo unspecified) | 15% | 0% | ? | ? | 7.6µM* | -16%
O=C(N/N=C/c1ccc(Cl)cc1Cl)c1ccc2nc[nH]c2c1 | 18% | nt | 8% | 24% | 9.5µM* | nt
O=S(=O)(c1ccc2nc(Nc3ccc(Br)cc3F)ccc2c1)N1CCCCC1 | nt | nt | nt | nt | -8% | nt
SMILES | ELG1 genotoxic | Luc counter | NPC1 promoter act | Rab9 prom act | FLuc modulator | SMN2 splice enh
CC1CCc2nc(NC(=O)C3COc4ccccc4O3)sc2C1 (stereo unspecified) | ? | -4% | ? | ? | 0.54µM* | -51%
O=C(CCN1C(=O)S/C(=C\c2ccc(F)cc2)C1=O)Nc1ccc(C(=O)O)c(O)c1 | 8% | nt | ? | 13% | 2.1µM* | nt
Brc1ccc(/C=N/Nc2nc3ccccc3o2)cc1 | ? | nt | 1.6µM* | 1.1µM* | 1.5µM* | nt
Cn1nccc1C(=O)NC(=S)Nc1sc2c(c1C#N)CCCCC2 | 14% | 0% | ? | ? | 3.8µM* | 15%
O=C(NNc1nc2cc3c(cc2s1)OCO3)c1cccc(F)c1 | -4% | -4% | 9% | 3% | 17µM* | 18%
Nc1c(C(=O)c2ccccc2)oc2ccc([N+](=O)[O-])cc12 | 15% | nt | 3.5µM* | 3.5µM* | ? | nt
CC(C)(C)C(=O)NC(=S)Nc1ccccn1 | 6% | 1% | -1% | -2% | -4% | 16%
Cc1cc(NC(=O)c2cc(-c3ccco3)on2)no1 | 2% | -1% | -4% | 2% | -20% | -12%
Cc1ccc(-c2cc(C(=O)N3CCN(c4ccc(F)cc4)CC3)c3ccccc3n2)o1 | -7% | -8% | 2% | 16% | 3.4µM* | 14%
COc1ccc(NC(=O)CSc2nc(N)c3cc4c(nc3n2)CC(C)(C)OC4)cc1 | 9% | nt | 23% | ? | ? | nt
CCOc1ccc(NCc2cccn2-c2nnc(N3CCC(C(=O)NCCc4ccc(OC)c(OC)c4)CC3)s2)cc1 | nt | nt | nt | nt | -14% | -35%
COc1cc(/C=N/OCC(=O)Nc2cc(C)cc(C)c2)ccc1OCc1ccc(Cl)cc1 | ? | -1% | ? | 3.2µM* | 9.5µM* | 11µM*
CCCCCn1c(=N)c(S(=O)(=O)c2ccccc2)cc2c(=O)n3cccc(C)c3nc21 | nt | nt | nt | nt | 1% | -6%
CCc1ccc(-c2cc(C(=O)N/N=C/c3ccccn3)[nH]n2)cc1 | -5% | 0% | 8% | 12% | 7.6µM* | -33%
Cc1cc(C)n2cc(CSc3nnc(SCc4cn5c(C)cc(C)nc5n4)s3)nc2n1 | -1% | -3% | 2% | -4% | -1% | 12%
CN(c1ccc(OCC(=O)OCC(=O)c2c(N)n(C)c(=O)n(C)c2=O)cc1)S(=O)(=O)c1ccc2ccccc2c1 | 2% | 1% | -4% | 20% | -14% | 8%
Cn1nc(C(=O)Nc2sc3c(c2C#N)CCCC3)ccc1=O | ? | -4% | 17% | 29% | 5.4µM* | -15%
Brc1ccccc1-c1nnc(-c2cccnc2)o1 | 18µM* | 0% | ? | ? | 15µM* | 2%
CCOC(=O)CC(=O)CSc1nc2ccc(C)cc2cc1C#N | 16µM* | -3% | 2% | 1% | -21%[2.3 µM] | 25µM*
Cn1c(=O)c2c(-c3ccc(Cl)cc3)ccnc2n(C)c1=O | nt | nt | nt | nt | 4% | -11%
CC1CCN(C(=O)c2cccc(NC(=O)c3nsc4ccccc34)c2)CC1 | nt | nt | nt | nt | 3.4µM* | nt
